From PubChem BioAssay
SW480 rereplic: induces DNA re-replication in SW480 colon adenocarcinoma cells | SW480 DNA re-replication, Hoechst DNA content imaging, 48 h | Potency, µM (titrated, usually from 46.1 µM), inactives show top-dose re-replication activation, actives largely listed as activators | hit rate 1.8% among 340,000; also: % of control where 0% means no effect; nearly all actives have a fitted effect of over 55% in size
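Per well, 250 cells were exposed to pinned compound for 48 hr. Nuclear DNA was visualised with Hoechst (40 min, 37 C) and total object intensity recorded by fluorescence scanning.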
MCF10A rerep: DNA re-replication induction in MCF 10a cells. AID 624296. Potency, µM (titrated, usually from 46.1 µM), for the others: at the highest dose activity, positive = re-replication, hits mostly activators. hit rate 2.9% among 350,000. MCF 10A DNA re-replication, Hoechst nuclear intensity, 48 h; also: % of control where 0% means no effect; nearly all actives have a fitted effect of over 50% in size
KB-3-1 tox: kills parental KB-3-1 adenocarcinoma cells; KB-3-1 viability, CellTiter-Glo ATP luminescence, 72 h; Potency, µM (titrated, usually from 46.1 µM), hits mostly cytotoxic; hit rate 1.4% among 400,000; AID 1347075; also: % is scaled to controls: 0 for no effect and ±100 for the full control effect; nearly all actives have a fitted effect of over 60% in size
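Multi-concentration cytotoxicity screen in KB-3-1 cells grown in DMEM lacking phenol red with 10% FBS. After 72 h at 37 °C with compound, ATP-dependent luminescence was recorded.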
KB-V1 MDR tox: KB-V1 MDR subline cytotoxicity; Potency, µM (top dose mostly 46.1 µM), actives largely listed as cytotoxic; hit rate 3.4% among 400,000; KB-V1 MDR cells viability, CellTiter-Glo, 72 h; AID 1347076; also: % is scaled to controls: 0 for no effect and ±100 for the full control effect; nearly all actives have a fitted effect of over 60% in size
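Luminescent ATP read-out (CellTiter-Glo, 10 min) measures survival of drug-selected KB-V1 MDR cells after 72 h, 37 degrees C compound exposure. Medium: phenol-red-free DMEM, 10% FBS. Values from fitted concentration-response curves.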
ELG1 repair inh: ELG1-dependent DNA repair inhibition; HEK293T ELG1-luciferase reporter, luminescence, 16 h; DNA damage induced by 5-fluorouridine; Potency, µM (titrated, usually from 46.1 µM), for inactives: top-dose activity change, negative = inhibition, usual class: inhibitors; hit rate 2.3% among 330,000; AID 504467; also: % is scaled to controls: 0 for no effect and ±100 for the full control effect; nearly all actives have a fitted effect of over 55% in size
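Cells (2,000 per well) received 5-fluorouridine plus test compound or DMSO and were incubated 16 hr at 37 °C, 5% CO2. Luciferase activity was read by luminescence 30 min after ONE-Glo addition; signal suppression marked inhibition of damage-induced ELG1 function.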
The depositor's hits bear a star. The list is not random: actives were taken first. Their share in the collection is about 8.2%. Calls follow the shape of the dose curve; as a rule, active = well fitted curve in the direction sought with a large enough effect; inconclusive = small, poorly fitted or top-dose-only effect, or another doubt; inactive = no such curve, though single readings can be large; an effect the other way counts as inactive or inconclusive. Potency is read from the fitted curve at half-maximal effect.

Results for C/C(=N\NC(=S)Nc1ccc(C)c(C)c1)c1ccc(N2CCOCC2)cc1 ?
SW480 rereplic: -8%; MCF10A rerep: inconclusive; KB-3-1 tox: inactive; KB-V1 MDR tox: inactive; ELG1 repair inh: 23µM*

What do the screens show for `Cc1cc(/C([O-])=C(/C(=S)Nc2ccc(F)cc2)[n+]2ccccc2)c(C)n1-c1ccc(F)cc1`?
SW480 rereplic: 13%; MCF10A rerep: 19%; KB-3-1 tox: inactive; KB-V1 MDR tox: 23µM*; ELG1 repair inh: inconclusive

What do the screens show for `O=C(NCCc1ccc(F)cc1)c1ccc(Cl)c(S(=O)(=O)N2CCOCC2)c1`?
SW480 rereplic: -5%; MCF10A rerep: 12%; KB-3-1 tox: inactive; KB-V1 MDR tox: inactive; ELG1 repair inh: inconclusive

What do the screens show for `O=[N+]([O-])c1ccc(S(=O)(=O)N(CCCN2CCOCC2)Cc2cccs2)cc1`?
SW480 rereplic: -71%; MCF10A rerep: 5%; KB-3-1 tox: inactive; KB-V1 MDR tox: inconclusive; ELG1 repair inh: -3%

Results for CN(C1=C(N2CCOCC2)C(=O)c2ccccc2C1=O)c1ccccc1 ?
SW480 rereplic: 6%; MCF10A rerep: 10%; KB-3-1 tox: inactive; KB-V1 MDR tox: 12µM*; ELG1 repair inh: -14%

What do the screens show for `Cc1cccc(NC(=S)N(C)Cc2cn(C)c3ccccc23)c1`?
SW480 rereplic: -5%; MCF10A rerep: 23%; KB-3-1 tox: inactive; KB-V1 MDR tox: inconclusive; ELG1 repair inh: inconclusive

Results for O=C(CC(=O)NC1CCCCC1)N/N=C/c1ccc(Cl)cc1 ?
SW480 rereplic: -4%; MCF10A rerep: -19%; KB-3-1 tox: inactive; KB-V1 MDR tox: inactive; ELG1 repair inh: 10%

How did COc1ccc2c(c1)NC(C)(C)C=C2C do in these assays?
SW480 rereplic: inconclusive; MCF10A rerep: 27%; KB-3-1 tox: inactive; KB-V1 MDR tox: inactive; ELG1 repair inh: -10%

How did Cc1cc(C)n(CC(O)Cn2c3ccc(Cl)cc3c3cc(Cl)ccc32)c(=O)n1 (centres undefined) do in these assays?
SW480 rereplic: 4%; MCF10A rerep: 2%; KB-3-1 tox: inactive; KB-V1 MDR tox: 16µM*; ELG1 repair inh: -12%

Results for COc1cccc(-c2cc(=O)c3cc(NC(C)=O)ccc3[nH]2)c1 ?
SW480 rereplic: 16µM*; MCF10A rerep: 23µM*; KB-3-1 tox: inactive; KB-V1 MDR tox: inactive; ELG1 repair inh: inconclusive

Results for COc1ccccc1CNC(=O)c1ccc2c(c1)nc(C)n2-c1ccccc1OC ?
KB-3-1 tox: inactive; KB-V1 MDR tox: inactive

What do the screens show for `COc1ccc2c(c1)sc1ncc(C(=O)NCc3cccc(C)c3)c(=O)n12`?
KB-3-1 tox: inactive; KB-V1 MDR tox: inconclusive

How did COc1cc(NC(=O)Cn2c(=O)n(Cc3ccccc3Cl)c(=O)c3cc(OC)c(OC)cc32)cc(OC)c1 do in these assays?
KB-3-1 tox: inactive; KB-V1 MDR tox: inactive

How did CCOC(=O)N1CCc2c(sc3c2C(=O)NC(c2cc(OC)c(O)c(OC)c2)N3)C1 (centres undefined) do in these assays?
KB-3-1 tox: inactive; KB-V1 MDR tox: inactive

How did Oc1[nH]c2ccccc2c1C=Nc1ccc2c(c1)OCCO2 do in these assays?
SW480 rereplic: -6%; MCF10A rerep: inconclusive; KB-3-1 tox: inactive; KB-V1 MDR tox: 16µM*; ELG1 repair inh: inconclusive

What do the screens show for `Nc1n[nH]c(N)c1N=Nc1ccc(F)cc1`?
SW480 rereplic: inconclusive; MCF10A rerep: 7%; KB-3-1 tox: inactive; KB-V1 MDR tox: inconclusive; ELG1 repair inh: inconclusive

Results for COc1ccc(C2(OC)Oc3cc(OC)ccc3C(=O)C2(O)OC)cc1 (centres undefined) ?
SW480 rereplic: 17%; MCF10A rerep: inconclusive; KB-3-1 tox: inconclusive; KB-V1 MDR tox: 2.9µM*

What do the screens show for `COc1ccc(CN2C(=O)C(C)Nc3ncnc(N4CCc5ccccc5C4)c32)cc1` (centres undefined)?
KB-3-1 tox: 2.3µM*; KB-V1 MDR tox: inconclusive

Results for Cc1ccc(CNC(=O)c2cc3c(C)nc4ccccc4c3o2)cc1 ?
SW480 rereplic: -3%; MCF10A rerep: 4%; KB-3-1 tox: inactive; KB-V1 MDR tox: inactive; ELG1 repair inh: 15µM*

How did Cc1cc2nc(C)n(CCCNC(=O)Nc3cccc4ccccc34)c2cc1C do in these assays?
SW480 rereplic: 5%; MCF10A rerep: inconclusive; KB-3-1 tox: inconclusive; KB-V1 MDR tox: 16µM*; ELG1 repair inh: inconclusive
